Source: PubChem BioAssay (National Center for Advancing Translational Sciences (NCATS))
Giardia killer: Giardia lamblia killing | 340,000 compounds, 0.15% hits | activity change, % at 7.66 µM, hits read low | Giardia lamblia trophozoite viability; in the data active means activity change below about -80%; inconclusive means between about -30% and that limit;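 further: parasites exposed to compound for two days anaerobically before the ATP read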
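Anaerobic 48 hrs incubation at 37 deg C of 100 trophozoites/well with test compounds; ATPLite 1-Step luminescence, 15-30 min RT, reports cellular ATP as viability.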
IL-1B inflam inh: inhibitors of inflammasome signaling (IL-1 beta secretion); THP-1 LPS/ATP IL-1B secretion, AlphaLISA, 16 h; active compounds read low; activity change, % at 57.5 µM; 360,000 compounds, 4.7% hits; in the data active means activity change below about -50%; inconclusive means mostly about -30% to -49%
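THP-1 cells pretreated 1 hr with compounds (up to 57.5 uM final), then stimulated with LPS (250 ng/mL final) plus ATP (1.25 mM final); secreted IL-1B measured by AlphaLISA after 16 hr, decreased signal indicating inhibition.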
TDP1 cell CPT: DT40-hTDP1 cell growth loss with CPT. chicken DT40 Tdp1-/-;hTDP1 cells + 20 nM CPT, ATP luminescence, 48 h. Potency, µM (titrated, usually from 46.2 µM), for the others: at the highest dose activity change, negative = growth inhibition, hits mostly inhibitors. 420,000 compounds, 12% hits. AID 686979; further: potency means the concentration at half of the fitted maximal effect; nearly all actives have a fitted effect of over 55% in size
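Chicken DT40 Tdp1-/- cells stably complemented with human TDP1 were seeded at 400 cells/well in medium containing 20 nM camptothecin, exposed to pin-transferred compounds, and grown at 37 °C for at least 48 hr. Viability was read as ATP luminescence.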
TDP1 cell noCPT: qHTS for Inhibitors of human tyrosyl-DNA phosphodiesterase 1 (TDP1): qHTS in cells in absence of CPT | DT40 Tdp1-/- hTDP1 cells, no CPT, ATP luminescence, 48 h | Potency, µM (top dose mostly 46.2 µM), for inactives: at the highest dose activity change, negative = growth inhibition, usual class: inhibitors | 420,000 compounds, 15% hits | AID 686978, 2013; further: potency means the concentration at half of the fitted maximal effect; nearly all actives have a fitted effect of over 55% in size
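No-CPT arm: Tdp1-/-;hTDP1 DT40 cells (400/well) plus compounds, incubated ≥48 hr at 37 °C. Readout CellTiter-Glo luminescence.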
TDP1 block: inhibitors of human tyrosyl-DNA phosphodiesterase TDP1; recombinant TDP1, AlphaScreen DNA substrate cleavage; Potency, µM (top dose mostly 130 µM), without a hit: top-dose activity change, negative = inhibition, hits mostly inhibitors; 350,000 compounds, 0.28% hits; AID 485290; further: potency means the concentration at half of the fitted maximal effect; nearly all actives have a fitted effect of over 40% in size
Target sequence (Q9NUW8 whole entry, looked up): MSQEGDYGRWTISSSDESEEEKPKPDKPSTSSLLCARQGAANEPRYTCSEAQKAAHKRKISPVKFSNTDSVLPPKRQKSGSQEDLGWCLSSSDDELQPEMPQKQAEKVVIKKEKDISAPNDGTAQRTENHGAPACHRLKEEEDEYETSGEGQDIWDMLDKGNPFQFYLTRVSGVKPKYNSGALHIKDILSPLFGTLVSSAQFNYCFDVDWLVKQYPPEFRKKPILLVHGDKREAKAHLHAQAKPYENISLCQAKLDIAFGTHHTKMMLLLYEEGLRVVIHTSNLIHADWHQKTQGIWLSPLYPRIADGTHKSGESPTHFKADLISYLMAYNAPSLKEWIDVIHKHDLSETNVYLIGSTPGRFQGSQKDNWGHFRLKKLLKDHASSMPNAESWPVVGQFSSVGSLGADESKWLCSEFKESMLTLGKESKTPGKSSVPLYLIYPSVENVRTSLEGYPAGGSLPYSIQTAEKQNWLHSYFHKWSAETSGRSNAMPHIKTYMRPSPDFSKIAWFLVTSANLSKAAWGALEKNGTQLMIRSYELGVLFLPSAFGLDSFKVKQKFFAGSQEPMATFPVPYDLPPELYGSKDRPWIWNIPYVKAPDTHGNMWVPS
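Tdp1 1 nM final; 15 min RT w/ cpd; substrate 15 nM, 5 min; beads 10 ug/ml, 10 min; AlphaScreen read. Neg ctrl: no enzyme.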
ELG1 DNA repair: blocks ELG1-dependent DNA repair in HEK293T cells. Potency, µM (doses to about 46.1 µM), for inactives: at the highest dose activity change, negative = inhibition, hits mostly inhibitors. HEK293T ELG1-luciferase reporter, luminescence, 16 h; DNA damage induced by 5-fluorouridine. 330,000 compounds, 2.3% hits; further: potency means the concentration at half of the fitted maximal effect; nearly all actives have a fitted effect of over 55% in size
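DMSO vehicle served as the neutral condition. Each well held 2,000 cells given 5-fluorouridine plus compound; after 16 hr at 37 °C/5% CO2, ONE-Glo was added and luciferase measured 30 min later.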
An asterisk follows results filed as active; [ ] = another dose, or the depositor's remark. In the library only some 19% were active in any assay of this set; here they are far more common. Unless noted, the call rests on the fitted dose curve; in most records, active means well fitted curve in the direction sought with a large enough effect; inconclusive means small, poorly fitted or top-dose-only effect, or another doubt; inactive means no such curve, though single readings can be large; an effect the other way counts as inactive or inconclusive. On the % scale 0 is the no-effect control and ±100 the full control effect.

Cc1cccc(N=Cc2[nH]c3ccc(Br)c(Cl)c3c2O)c1 was read as Giardia killer 3.0, IL-1B inflam inh 43.4, TDP1 cell CPT 25.9µM*, TDP1 cell noCPT inconclusive, TDP1 block 4.3% and ELG1 DNA repair inconclusive.
Screening Cc1ccc(NC(=O)CN(c2ccccc2)S(=O)(=O)N(C)C)cc1 returned Giardia killer -9.6, IL-1B inflam inh 14.6, TDP1 cell CPT inconclusive, TDP1 cell noCPT inconclusive, TDP1 block 2.6% and ELG1 DNA repair -18.6%.
CC(=O)O[C@]1(C(C)=O)CC[C@H]2[C@@H]3C=C(Cl)C4=CC(=O)[C@@H]5C[C@@H]5[C@]4(C)[C@H]3CC[C@@]21C was read as Giardia killer -8.6, IL-1B inflam inh -4.5, TDP1 cell CPT inconclusive, TDP1 cell noCPT 20.6µM*, TDP1 block 0.9% and ELG1 DNA repair -10.2%.
For C[C@@H]1COC(=O)[C@H](NC(=O)OCC2c3ccccc3-c3ccccc32)C/C=C\C[C@@H](CC(=O)N(CCO)Cc2ccccc2)C(=O)N1 the results were Giardia killer -16.5, IL-1B inflam inh 3.3, TDP1 cell CPT 9.2µM*, TDP1 cell noCPT 14.6µM*, TDP1 block -4.6% and ELG1 DNA repair 11.3%.
CN(Cc1nc(-c2ccc(Cl)cc2)no1)C(=O)c1ccco1 was read as Giardia killer -4.8, IL-1B inflam inh -8.6, TDP1 cell CPT -25.7%, TDP1 cell noCPT inconclusive and ELG1 DNA repair -5.6%.
Screening COc1ccc(Nc2nnc(-c3ccc(C)cc3)c3ccccc23)cc1C(=O)N1CCCCC1 returned Giardia killer 6.7, IL-1B inflam inh -74.3*, TDP1 cell CPT inconclusive, TDP1 cell noCPT inconclusive, TDP1 block 5.6% and ELG1 DNA repair inconclusive.
`Cc1cc(NC(=O)C(C)SCC(=O)Nc2nc3c(F)cc(F)cc3s2)no1` (stereo not drawn) gave Giardia killer -18.4, IL-1B inflam inh 7.3, TDP1 cell CPT -8.7%, TDP1 cell noCPT inconclusive, TDP1 block -4.0% and ELG1 DNA repair -17.3%.
For Cc1nc2cccnc2n1C1CCN(C(=O)Nc2ccc(Cl)cc2)CC1 the results were TDP1 cell CPT inconclusive, TDP1 cell noCPT inconclusive and TDP1 block 6.2%.
CCCNc1nc(Cl)nc(NC(C)(C)C)n1 was read as Giardia killer 3.8, IL-1B inflam inh -9.6, TDP1 cell CPT 1.4%, TDP1 cell noCPT -26.5%, TDP1 block -1.1% and ELG1 DNA repair 24.6%.
`Cc1ccccc1Cn1c2ccccc2c2cnn(CC(=O)N3CCC(C)CC3)c(=O)c21` gave TDP1 cell CPT 20.6µM*, TDP1 cell noCPT 14.6µM* and TDP1 block -2.5%.
`C=CCn1c(SCC(=O)c2cccs2)nc2sc(CC)cc2c1=O` gave Giardia killer -9.2, IL-1B inflam inh 9.1, TDP1 cell CPT 14.6µM*, TDP1 cell noCPT 16.4µM*, TDP1 block 0.0% and ELG1 DNA repair 20.6µM*.
For CCOc1c(Br)cc(C2C=C(C(=O)O)Nc3ncnn32)cc1OC (stereo not drawn) the results were TDP1 cell CPT 2.3%, TDP1 cell noCPT 32.2% and TDP1 block 0.0%.
CCc1cccc(Nc2c3c(nc4ncnn24)CCC3)c1 was read as Giardia killer 2.8, IL-1B inflam inh 85.6, TDP1 cell CPT inconclusive, TDP1 cell noCPT 20.6µM*, TDP1 block 0.0% and ELG1 DNA repair 4.4%.
Cc1ccc(C)c(S(=O)(=O)NCC(=O)OCC(=O)Nc2sccc2C(N)=O)c1 was read as Giardia killer 11.5, IL-1B inflam inh -0.7, TDP1 cell CPT 4.9%, TDP1 cell noCPT -8.9%, TDP1 block -0.6% and ELG1 DNA repair 9.4%.
Cc1cccc(C)c1NC(=O)CN(C)C(=O)CC1CC2CCC1C2 (stereo not drawn) was read as Giardia killer -6.6, IL-1B inflam inh 6.9, TDP1 cell CPT 7.6%, TDP1 cell noCPT inconclusive, TDP1 block 0.1% and ELG1 DNA repair 26.9%.
